Legend:
Assay in all cases: SPOT peptide array binding signal intensity (averaged, normalized) (arbitrary units (background-subtracted, floor 0; scale differs between SH3 domains)); higher = stronger binding of the SH3 domain to the peptide
AgAbp1 = molecular target: AgAbp1
Procedure, shortened: (§1)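 Cellulose membranes carried synthetic 15-mer peptides with cysteines swapped for serines. These were incubated overnight at 4°C with 10 μg/ml of GST-fused SH3 domains from four yeast species in TBS-based blocking buffer. Binding signal, detected with anti-GST antibody and quantified in Genespotter, is the normalized, background-subtracted spot intensity averaged over replicates, in arbitrary units specific to each domain.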

AgBbc1 = molecular target: AgBbc1
Procedure, shortened: as §1

AgBem1-D1 = molecular target: AgBem1-D1
Procedure, shortened: as §1

AgBzz1-D1 = molecular target: AgBzz1-D1
Procedure, shortened: as §1

AgBzz1-D2 = molecular target: AgBzz1-D2
Procedure, shortened: as §1

AgCyk3 = molecular target: AgCyk3
Procedure, shortened: as §1

AgFus1 = molecular target: AgFus1
Procedure, shortened: as §1

AgHof1 = molecular target: AgHof1
Procedure, shortened: as §1

AgHse1 = molecular target: AgHse1
Procedure, shortened: as §1

AgLsb1 = molecular target: AgLsb1
Procedure, shortened: as §1

AgLsb4 = molecular target: AgLsb4
Procedure, shortened: as §1

AgMyo5 = molecular target: AgMyo5
Procedure, shortened: as §1

AgNbp2 = molecular target: AgNbp2
Procedure, shortened: as §1

AgRvs167 = molecular target: AgRvs167
Procedure, shortened: as §1

AgSho1 = molecular target: AgSho1
Procedure, shortened: as §1

AgSla1-D1-D2 = molecular target: AgSla1-D1-D2
Procedure, shortened: as §1

AgSla1-D3 = molecular target: AgSla1-D3
Procedure, shortened: as §1

CaAbp1-D1 = molecular target: CaAbp1-D1
Procedure, shortened: as §1

CaAbp1-D2 = molecular target: CaAbp1-D2
Procedure, shortened: as §1

CaBbc1 = molecular target: CaBbc1
Procedure, shortened: as §1

CaBem1-D1 = molecular target: CaBem1-D1
Procedure, shortened: as §1

CaBzz1-D1 = molecular target: CaBzz1-D1
Procedure, shortened: as §1

CaBzz1-D2 = molecular target: CaBzz1-D2
Procedure, shortened: as §1

CaCyk3 = molecular target: CaCyk3
Procedure, shortened: as §1

CaFus1 = molecular target: CaFus1
Procedure, shortened: as §1

CaHof1 = molecular target: CaHof1
Procedure, shortened: as §1

CaHse1 = molecular target: CaHse1
Procedure, shortened: as §1

CaLsb1 = molecular target: CaLsb1
Procedure, shortened: as §1

CaLsb4 = molecular target: CaLsb4
Procedure, shortened: as §1

CaMyo5 = molecular target: CaMyo5
Procedure, shortened: as §1

CaNbp2 = molecular target: CaNbp2
Procedure, shortened: as §1

CaRvs167 = molecular target: CaRvs167
Procedure, shortened: as §1

CaRvs167-3 = molecular target: CaRvs167-3
Procedure, shortened: as §1

CaSho1 = molecular target: CaSho1
Procedure, shortened: as §1

CaSla1-D1-D2 = molecular target: CaSla1-D1-D2
Procedure, shortened: as §1

CaSla1-D3 = molecular target: CaSla1-D3
Procedure, shortened: as §1

ScAbp1 = molecular target: ScAbp1
Procedure, shortened: as §1

ScBbc1 = molecular target: ScBbc1
Procedure, shortened: as §1

ScBem1-D1 = molecular target: ScBem1-D1
Procedure, shortened: as §1

ScBzz1-D1 = molecular target: ScBzz1-D1
Procedure, shortened: as §1

ScBzz1-D2 = molecular target: ScBzz1-D2
Procedure, shortened: as §1

ScCyk3 = molecular target: ScCyk3
Procedure, shortened: as §1

ScFus1 = molecular target: ScFus1
Procedure, shortened: as §1

ScHof1 = molecular target: ScHof1
Procedure, shortened: as §1

ScHse1 = molecular target: ScHse1
Procedure, shortened: as §1

ScLsb1 = molecular target: ScLsb1
Procedure, shortened: as §1

ScLsb2 = molecular target: ScLsb2
Procedure, shortened: as §1

ScLsb3 = molecular target: ScLsb3
Procedure, shortened: as §1

ScLsb4 = molecular target: ScLsb4
Procedure, shortened: as §1

ScMyo3 = molecular target: ScMyo3
Procedure, shortened: as §1

ScMyo5 = molecular target: ScMyo5
Procedure, shortened: as §1

ScNbp2 = molecular target: ScNbp2
Procedure, shortened: as §1

ScPex13 = molecular target: ScPex13
Procedure, shortened: as §1

ScRvs167 = molecular target: ScRvs167
Procedure, shortened: as §1

ScSho1 = molecular target: ScSho1
Procedure, shortened: as §1

ScSla1-D1-D2 = molecular target: ScSla1-D1-D2
Procedure, shortened: as §1

ScSla1-D3 = molecular target: ScSla1-D3
Procedure, shortened: as §1

SpAbp1-D1 = molecular target: SpAbp1-D1
Procedure, shortened: as §1

SpBbc1 = molecular target: SpBbc1
Procedure, shortened: as §1

SpBzz1-D1 = molecular target: SpBzz1-D1
Procedure, shortened: as §1

SpBzz1-D2 = molecular target: SpBzz1-D2
Procedure, shortened: as §1

SpCyk3 = molecular target: SpCyk3
Procedure, shortened: as §1

SpHof1 = molecular target: SpHof1
Procedure, shortened: as §1

SpHof1-2 = molecular target: SpHof1-2
Procedure, shortened: as §1

SpHof1-3 = molecular target: SpHof1-3
Procedure, shortened: as §1

SpHse1 = molecular target: SpHse1
Procedure, shortened: as §1

SpLsb1 = molecular target: SpLsb1
Procedure, shortened: as §1

SpLsb4 = molecular target: SpLsb4
Procedure, shortened: as §1

SpMyo1 = molecular target: SpMyo1
Procedure, shortened: as §1

SpNbp2 = molecular target: SpNbp2
Procedure, shortened: as §1

SpPex13 = molecular target: SpPex13
Procedure, shortened: as §1

SpRvs167 = molecular target: SpRvs167
Procedure, shortened: as §1

SpSla1-D1-D2 = molecular target: SpSla1-D1-D2
Procedure, shortened: as §1

SpSla1-D3 = molecular target: SpSla1-D3
Procedure, shortened: as §1

NQARKPFLLPATELS
SPOT peptide array binding signal intensity (AgAbp1): ≤ 0 | SPOT peptide array binding signal intensity (AgBbc1): ≤ 0 | SPOT peptide array binding signal intensity (AgBem1-D1): 23.5 | SPOT peptide array binding signal intensity (AgBzz1-D1): 19 | SPOT peptide array binding signal intensity (AgBzz1-D2): 16.5 | SPOT peptide array binding signal intensity (AgCyk3): ≤ 0 | SPOT peptide array binding signal intensity (AgFus1): ≤ 0 | SPOT peptide array binding signal intensity (AgHof1): 11.8 | SPOT peptide array binding signal intensity (AgHse1): 454 | SPOT peptide array binding signal intensity (AgLsb1): 295 | SPOT peptide array binding signal intensity (AgLsb4): ≤ 0 | SPOT peptide array binding signal intensity (AgMyo5): 2 | SPOT peptide array binding signal intensity (AgNbp2): 5 | SPOT peptide array binding signal intensity (AgRvs167): ≤ 0 | SPOT peptide array binding signal intensity (AgSho1): ≤ 0 | SPOT peptide array binding signal intensity (AgSla1-D1-D2): 3 | SPOT peptide array binding signal intensity (AgSla1-D3): 0.5 | SPOT peptide array binding signal intensity (CaAbp1-D1): 225 | SPOT peptide array binding signal intensity (CaAbp1-D2): 17 | SPOT peptide array binding signal intensity (CaBbc1): ≤ 0 | SPOT peptide array binding signal intensity (CaBem1-D1): ≤ 0 | SPOT peptide array binding signal intensity (CaBzz1-D1): ≤ 0 | SPOT peptide array binding signal intensity (CaBzz1-D2): ≤ 0 | SPOT peptide array binding signal intensity (CaCyk3): 1 | SPOT peptide array binding signal intensity (CaFus1): 228 | SPOT peptide array binding signal intensity (CaHof1): ≤ 0 | SPOT peptide array binding signal intensity (CaHse1): 4.75 | SPOT peptide array binding signal intensity (CaLsb1): 0.5 | SPOT peptide array binding signal intensity (CaLsb4): ≤ 0 | SPOT peptide array binding signal intensity (CaMyo5): 3.75 | SPOT peptide array binding signal intensity (CaNbp2): 100 | SPOT peptide array binding signal intensity (CaRvs167): 0.333 | SPOT peptide array binding signal intensity (CaRvs167-3): 4.5 | SPOT peptide array binding signal intensity (CaSho1): 28.5 | SPOT peptide array binding signal intensity (CaSla1-D1-D2): ≤ 0 | SPOT peptide array binding signal intensity (CaSla1-D3): ≤ 0 | SPOT peptide array binding signal intensity (ScAbp1): 59.5 | SPOT peptide array binding signal intensity (ScBbc1): 3.75 | SPOT peptide array binding signal intensity (ScBem1-D1): 3.5 | SPOT peptide array binding signal intensity (ScBzz1-D1): 13 | SPOT peptide array binding signal intensity (ScBzz1-D2): 6.5 | SPOT peptide array binding signal intensity (ScCyk3): 8 | SPOT peptide array binding signal intensity (ScFus1): 15 | SPOT peptide array binding signal intensity (ScHof1): 0.5 | SPOT peptide array binding signal intensity (ScHse1): 1630 | SPOT peptide array binding signal intensity (ScLsb1): 23.5 | SPOT peptide array binding signal intensity (ScLsb2): ≤ 0 | SPOT peptide array binding signal intensity (ScLsb3): ≤ 0 | SPOT peptide array binding signal intensity (ScLsb4): ≤ 0 | SPOT peptide array binding signal intensity (ScMyo3): ≤ 0 | SPOT peptide array binding signal intensity (ScMyo5): ≤ 0 | SPOT peptide array binding signal intensity (ScNbp2): ≤ 0 | SPOT peptide array binding signal intensity (ScPex13): ≤ 0 | SPOT peptide array binding signal intensity (ScRvs167): 4.67 | SPOT peptide array binding signal intensity (ScSho1): 105 | SPOT peptide array binding signal intensity (ScSla1-D1-D2): ≤ 0 | SPOT peptide array binding signal intensity (ScSla1-D3): 8 | SPOT peptide array binding signal intensity (SpAbp1-D1): 34 | SPOT peptide array binding signal intensity (SpBbc1): ≤ 0 | SPOT peptide array binding signal intensity (SpBzz1-D1): ≤ 0 | SPOT peptide array binding signal intensity (SpBzz1-D2): ≤ 0 | SPOT peptide array binding signal intensity (SpCyk3): 1 | SPOT peptide array binding signal intensity (SpHof1): 24.5 | SPOT peptide array binding signal intensity (SpHof1-2): 0.5 | SPOT peptide array binding signal intensity (SpHof1-3): 870 | SPOT peptide array binding signal intensity (SpHse1): 770 | SPOT peptide array binding signal intensity (SpLsb1): 11 | SPOT peptide array binding signal intensity (SpLsb4): ≤ 0 | SPOT peptide array binding signal intensity (SpMyo1): ≤ 0 | SPOT peptide array binding signal intensity (SpNbp2): 7 | SPOT peptide array binding signal intensity (SpPex13): ≤ 0 | SPOT peptide array binding signal intensity (SpRvs167): ≤ 0 | SPOT peptide array binding signal intensity (SpSla1-D1-D2): ≤ 0 | SPOT peptide array binding signal intensity (SpSla1-D3): ≤ 0

From the supplement of paper PMC4466140
